Reference: PubChem BioAssay (NCATS)
Results filed as inconclusive are left out. Entries that show only a call come without a potency. Active and inactive are the calls of the source. Calls follow the shape of the dose curve; as a rule, active = well fitted cell-killing curve with a large enough effect; inconclusive = small, poorly fitted or top-dose-only effect, or effect the other way; inactive = no such curve, though single readings can be large or run the other way.

Assays:
[1] = Viability qHTS for spleen associated tyrosine kinase inhibitor (SYKi) naive MV4-11 cells (AID 1963823); details: MV4-11 AML viability, CellTiter-Glo luminescence, 72 h; series mostly up to 45 µM; also: nearly all actives have a fitted effect of over 40% in size
In short: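 Luminescence from CellTiter-Glo, developed 10 min at room temperature, gave viability of MV4-11 cells never exposed to SYK inhibitor. Cells (500/well) had been incubated with compounds for 72 hr under standard culture conditions.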

[2] = Viability qHTS for spleen associated tyrosine kinase inhibitor (SYKi) drug resistant MV4-11 cells (AID 1963824); details: SYKi-resistant MV4-11 viability, CellTiter-Glo, 72 h; series mostly up to 45 µM; also: nearly all actives have a fitted effect of over 35% in size
In short: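 CellTiter-Glo luminescence, read 10 min after reagent addition, reports viability after a 72 hr compound exposure. Cells are an MV4-11 line made resistant to SYK inhibition, seeded at 500 per well onto compound-containing plates.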
Potency is read from the fitted curve at half-maximal effect.

| Structure (SMILES) | Potency [1] | Potency [2] |
| --- | --- | --- |
| CC(Sc1nc2c(cnn2-c2cccc(Cl)c2)c(=O)[nH]1)C(N)=O (configuration not stated) | inactive | inactive |
| O=C(/C=C/c1ccc(O)cc1)OCC1=C[C@@H](O)[C@@H]2C=CO[C@@H](O[C@@H]3O[C@H](CO)[C@@H](O)[C@H](O)[C@H]3O)[C@H]12 | inactive | inactive |
| O=S(=O)(c1cccc2ccccc12)n1ccc2ccc(N3CCN4CCCC4C3)cc21 (configuration not stated) | 23.1 µM (active) | 20.6 µM (active) |
| CN(C)C(CCOc1cccc2ccccc12)c1ccccc1 (configuration not stated) | 18.4 µM (active) | 14.6 µM (active) |
| C=C1C(=O)OC2C1CCC1(C)C(O)CCC(=C)C21 (configuration not stated) | 9.2 µM (active) | 4.61 µM (active) |
| CCC(C)(O)C(O)C(=O)OCc1ccc(O[C@@H]2O[C@H](CO)[C@@H](O)[C@H](O)[C@H]2O)c(OC)c1 (some centres not stated) | inactive | inactive |
| O=C(O)c1ccnc2cc(-c3nc4ccccc4n3CCN3CCCCC3)sc12 | inactive | inactive |
| C[C@H]1CC[C@@H]2N(C1)C[C@@H]1[C@H]([C@@H](O)[C@H](O)[C@]3(O)[C@H]1C[C@@]14OC5(O)[C@@H](C[C@@H](O)[C@@H]31)[C@]4(C)CC[C@@H]5O)[C@]2(C)O | inactive | inactive |
| CCC(C)C(=O)OC1CC(O)C23C4OCC5(C(O)CC2C1(C)C(O)O4)C3C(=O)CC1(C)C(c2ccoc2)CC2OC215 (configuration not stated) | 0.893 µM (active) | 0.563 µM (active) |
| C[C@@H](CC[C@@H]1[C@@]2(C)CCCC(C)(C)C2CC[C@@]1(C)O)CC(=O)O (some centres not stated) | inactive | inactive |
| CCC(C)C1NC(=O)C2CCCN2C(=O)C(C(C)C)NC(=O)c2ccccc2NC(=O)C(Cc2ccc(O)cc2)NC(=O)C(C)NC(=O)C(C(C)O)NC1=O (configuration not stated) | inactive | inactive |
